# CASP6 VEID inh = inhibitors of human caspase-6 | P55212 | purified caspase-6, Z-VEID-R110 cleavage fluorescence | inhibition, % at 12.5 µM | 350,000 compounds, 0.53% hits | AID 686996;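 active means mean inhibition across replicates at least about 35%, with every replicate also reaching that limit, limit read from the data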
# Target sequence (P55212 24-179 limits assumed): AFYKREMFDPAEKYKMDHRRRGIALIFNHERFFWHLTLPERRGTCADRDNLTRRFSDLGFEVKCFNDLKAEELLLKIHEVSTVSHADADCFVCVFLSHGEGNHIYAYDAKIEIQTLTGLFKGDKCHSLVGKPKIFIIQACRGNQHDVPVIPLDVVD
# Target sequence (P55212 194-293 limits assumed): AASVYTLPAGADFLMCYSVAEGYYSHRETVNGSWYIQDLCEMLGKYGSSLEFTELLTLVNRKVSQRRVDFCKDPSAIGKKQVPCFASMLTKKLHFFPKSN
# INS-1E GSIS act = primary screen for activators of insulin secretion dependent on glucose, INS-1E cells, GLuc reporter luminescence | AID 743287 | INS-1E GLuc reporter insulin secretion, 2-3 h | 370,000 compounds, 0.61% hits | activation, % at 16.6 µM;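 active means lowest replicate activation of at least 40%, so every replicate reaches that level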
# FGF22 binding = FGF22 (human) thermal shift binding; Q9HCT0; recombinant FGF22 thermal shift, SYPRO orange fluorescence; percent of sucrose octasulfate shift, DMSO zero; activity (Tm shift, normalised), % at 9.99 µM; 340,000 compounds, 1.5% hits;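 active means mean Tm shift, scaled 0 neutral to 100 positive control, at about 1.3% or above, every replicate too, limit read from the data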
# SIRT5 inh = sirtuin-5 (human) deacylase inhibition. Q9NXA8. inhibition, % at 15 µM. Purified SirT5, succinyl-peptide AMC, trypsin-coupled fluorescence. 330,000 compounds, 1.1% hits; in the data active means inhibition above about 15%
# ERAP1 HTS inh = inhibitors of human ERAP1 aminopeptidase | recombinant ERAP1, Leu-AMC fluorescence, 60 min | inhibition, % at 10.7 µM | 340,000 compounds, 0.15% hits;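 active means mean replicate inhibition of at least 30%, or all replicates individually reaching that 30% level; inactive means mean below 30% and not every replicate reaching it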
# A number is an active result; - = inactive; . = no result shown; + = active, no number. Only some compounds are listed: those with a hit (about 3.3% of all), similar ones and a draw of the others.
SMILES,CASP6 VEID inh,INS-1E GSIS act,FGF22 binding,SIRT5 inh,ERAP1 HTS inh
Fc1ccc(NC(=S)NN=Cc2ccccc2Cl)cc1,-,-,43.2,.,-
COc1ccccc1NC(=S)N/N=C/c1cccc(C)c1,-,-,-,-,-
O=S1(=O)Cc2cc3ccccc3cc2C1,-,-,43,-,-
CC(C)CC#Cc1ccc2c(c1)O[C@H](CN(C)C(=O)c1ccccc1F)[C@H](C)CN([C@H](C)CO)S2(=O)=O,-,-,-,-,-
CO[C@@H]1CN(C)C(=O)c2cc(NC(=O)C3CC3)ccc2OC[C@H](C)N(Cc2cncnc2)C[C@@H]1C,-,-,-,-,-
O=S(=O)(N[C@@H]1CC[C@H](CCn2cc(C3CC3)nn2)O[C@@H]1CO)c1ccc(Cl)cc1,-,-,-,-,-
Cc1ccc(SCc2nc(N)nc(Nc3ccccc3C)n2)cc1C,-,-,-,-,-
CCCCCCc1c(O)nc(SCCN2CCOCC2)[nH]c1=O,-,-,44,-,-
O=C1N/C(=C\c2ccc(O)cc2)C(=O)c2ccccc21,83,-,.,-,-
COc1ccc2c(c1)CCc1c(C(=O)Nc3ccn(Cc4ccc(C)cc4)n3)noc1-2,-,.,28,-,-
CCC(=O)Nc1ccc2c(c1)OC[C@@H](C)N(C(=O)CC1CC1)C[C@H](C)[C@H](OC)CN(C)C2=O,-,-,-,-,-
O=S(=O)(NCC[C@H]1CC[C@H](NS(=O)(=O)c2ccccc2Cl)[C@@H](CO)O1)c1ccc(F)cc1,-,-,-,-,-
C[C@H](CO)N1C[C@H](C)[C@H](CN(C)Cc2ccncc2)Oc2c(NC(=O)NC3CCCCC3)cccc2C1=O,-,-,-,-,-
CN1[C@@H]2Cn3c(ccc(-c4ccccc4)c3=O)[C@H]1[C@@H](C(=O)NCCc1ccccc1)[C@@H]2CO,.,-,.,.,.
O=C(C[C@H]1C=C[C@@H](NC(=O)Nc2cc(F)ccc2F)[C@H](CO)O1)NCc1ccc2c(c1)OCO2,-,-,-,-,-
Cc1ccc2c(c1)nc(-n1nc(C)cc1C)c1nnnn12,-,-,43,-,-
CC(C)(C)NC(=O)CN(C(=O)CS(=O)CC(=O)Nc1ccc(F)cc1)c1ccc2c(c1)OCCO2 (stereo unspecified),-,-,-,-,-
CCCNC(=O)N1C[C@H](C)[C@H](OC)CN(C)C(=O)c2ccc(NC(C)=O)cc2OC[C@@H]1C,-,-,-,-,-
COCC(=O)N(C)C[C@H]1Oc2ncc(C#CC(C)(C)O)cc2C(=O)N([C@@H](C)CO)C[C@H]1C,.,-,.,.,.
CC(C)C(Cl)=NOC(=O)Nc1ccc(S(N)(=O)=O)cc1,-,126,-,-,-
CC1Oc2ccccc2N(Cc2cccc(F)c2)C1=O (stereo unspecified),-,43,-,-,-
COc1ccc(C(=O)Nc2cccc3cccnc23)cc1OC,-,-,-,20,-
O=[N+]([O-])c1ccccc1Sc1nccn1Cc1ccccc1,.,53.6,.,.,.

# Screens (PubChem)
